Bioassay records: PubChem, National Center for Advancing Translational Sciences (NCATS)
HT1080NT lethal = qHTS for induction of synthetic lethality in tumor cells producing 2HG: qHTS for the HT-1080-NT fibrosarcoma cell line. AID 686970, 2013. actives 1.6% (n = 360,000). HT-1080-NT fibrosarcoma viability, CellTiter-Glo ATP luminescence, 48 h. Potency, µM (top dose mostly 46.1 µM), usual class: cytotoxic;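 also: NT is the 2HG producing partner of a matched IDH1 knockdown line; nearly all actives have a fitted effect of over 55% in size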
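HT-1080-NT fibrosarcoma cells (2HG-overproducing), 750 cells/well in RPMI with 5% FBS, dosed after 2 h and incubated 48 h at 37C. CellTiter-Glo luminescence normalized to DMSO and no-cell wells; concentration-response curves fitted and classed.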
IL-1B inflam inh = qHTS for Inhibitors of Inflammasome Signaling: IL-1-beta AlphaLISA Primary Screen; THP-1 LPS/ATP IL-1B secretion, AlphaLISA, 16 h; stronger effect = lower value; activity change, % at 57.5 µM; actives 4.7% (n = 360,000); AID 743279, 2014; in the data active = activity change below about -50%; inconclusive = mostly about -30% to -49%
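Secreted IL-1B measured by AlphaLISA bead assay after 16 h compound exposure of THP-1 cells; compounds (final up to 57.5 uM) added 1 h before LPS (250 ng/mL) and ATP (1.25 mM) stimulation; lower signal means less secretion.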
HT1080 IDH1KD tx = qHTS for induction of synthetic lethality in tumor cells producing 2HG: qHTS for the HT-1080-IDH1KD cell line; HT-1080 IDH1 knockdown viability, ATP luminescence, 48 h; Potency, µM (top dose mostly 46.1 µM), usual class: cytotoxic; actives 2% (n = 360,000); AID 686971, 2013
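Using the IDH1-knockdown HT-1080 line run in the same batch and compound series as the NT line, viability after 48 h at 37 °C was determined by CellTiter-Glo luminescence and expressed as % activity.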
DT40 TDP1 no CPT = qHTS for Inhibitors of human tyrosyl-DNA phosphodiesterase 1 (TDP1): qHTS in cells in absence of CPT | Potency, µM (doses to about 46.2 µM), usual class: inhibitors | DT40 Tdp1-/- hTDP1 cells, no CPT, ATP luminescence, 48 h | actives 15% (n = 420,000); also: nearly all actives have a fitted effect of over 55% in size
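DT40 Tdp1-/-;hTDP1 cells, no CPT (DMSO vehicle only), 400 cells/well; compounds pin-transferred; ≥48 hr, 37 °C; CellTiter-Glo 30 min RT dark, luminescence read.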
TDP1 cell CPT = qHTS for Inhibitors of human tyrosyl-DNA phosphodiesterase 1 (TDP1): qHTS in cells in presence of CPT; chicken DT40 Tdp1-/-;hTDP1 cells + 20 nM CPT, ATP luminescence, 48 h; Potency, µM (titrated, usually from 46.2 µM), hits mostly inhibitors; actives 12% (n = 420,000); AID 686979, 2013; also: nearly all actives have a fitted effect of over 55% in size
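Cell growth measured by CellTiter-Glo luminescence after a minimum 48 h, 37 C compound exposure with 20 nM CPT in Tdp1-knockout DT40 cells stably expressing hTDP1, seeded 400/well; qHTS titration format.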
Hits are given with their value; . = inactive; ? = inconclusive; / = no result given; [ ] = dose if it differs, or a comment. Hits are enriched below; roughly 19% of the tested compounds scored in any of these assays. Unless noted, calls follow the shape of the dose curve; as a rule, active = well fitted curve in the direction sought with a large enough effect; inconclusive = small, poorly fitted or top-dose-only effect, or another doubt; inactive = no such curve, though single readings can be large; an effect the other way counts as inactive or inconclusive.

SMILES	HT1080NT lethal	IL-1B inflam inh	HT1080 IDH1KD tx	DT40 TDP1 no CPT	TDP1 cell CPT
CN(C(=O)c1cc2c(cc1Br)OCO2)c1cccc2ccccc12	.	.	.	21µM	?
CC(=O)COc1ccc2c(C)c(-c3ccccc3)c(=O)oc2c1	.	.	.	26µM	?
CN(C(=O)c1cccc(Nc2ccc(-c3ccc4c(c3)OCCO4)nn2)c1)C1CCCCC1	?	.	15µM	23µM	23µM
CCc1nn2c(=O)cc(COC(=O)c3ccc(NC(=O)c4cccs4)cc3)nc2s1	/	/	/	6.5µM	6.5µM
COc1cccc2cc(C(=O)OCC(=O)NCc3ccc4c(c3)OCO4)c(=O)oc12	.	.	.	.	.
CCc1nnc(NC(=O)CSc2nc(C)c3c(c2C#N)CCCC3)s1	?	.	?	17.8µM	17.8µM
COCCNC(=O)c1sc2ncccc2c1-n1c(C)ccc1C	/	/	/	?	18µM
COc1ccc(CN2CCC(n3nccc3NC(=O)C3CC3)CC2)cc1O	.	.	.	.	.
COc1ccc(Br)c(C(=O)Nc2ccc(F)cc2)c1	.	.	.	.	.
CCOc1ccc(C2C(C(=O)OC)=CN(C(C)c3ccccc3)C=C2C(=O)OC)cc1 (configuration not stated)	.	.	.	21µM	?
CCN1/C(=C/C=C/c2oc3ccc4ccccc4c3[n+]2CC)Oc2ccc3ccccc3c21	?	.	?	0.18µM	0.65µM
CCN(CC)c1nc(-c2ccccc2)ncc1S(=O)(=O)c1ccc(C)cc1	?	.	.	16µM	?
Cc1noc(C)c1NC(=O)Nc1cccc2c1O[C@@H](CN(C)Cc1ccc3c(c1)OCO3)[C@@H](C)CN([C@H](C)CO)C2=O	.	?	.	.	.
Cc1cc(N2CCN(c3ccccn3)CC2)n2c(nc3ccccc32)c1C#N	.	.	.	18.4µM	?
N#CCCn1c(=O)c(-c2ccc(F)cc2)nc2cnc(Oc3cccc(Cl)c3)nc21	/	/	/	.	.
COc1ccc(NS(=O)(=O)c2ccc(N3CCCCC3)c(N)c2)cc1	.	.	.	1.3µM	2.6µM
O=c1cc(N2CCN(c3ccccc3)CC2)[nH]c(=O)n1C1CCCCC1	.	.	.	.	.
COc1cccc(C(=O)Nc2c3c(nc4c2CCC4)CCCC3)c1	.	.	.	.	.
CC(=O)Nc1cc(C(F)(F)F)ccc1Oc1cccc(Br)c1	.	?	.	13µM	23µM
C=CCN(c1ccccc1)S(=O)(=O)c1ccc(Cl)c(C(=O)OCC(=O)c2[nH]c(C)c(C(C)=O)c2C)c1	.	.	.	?	.
COc1ccc(Nc2nc(N)nc(CN3CCC(C)CC3)n2)cc1	.	.	.	.	.
CC1CN(CC(=O)NN=C(c2ccccc2)c2ccccc2)CC(C)O1 (configuration not stated)	.	.	.	.	?
Cc1ccc(SCC(=O)NCc2ccccc2)cc1	.	.	.	.	.
Cc1ccc(NC(=O)CSCC(=O)NC2(C)CCS(=O)(=O)C2)cc1 (configuration not stated)	.[9.24 µM]	.	.	.	.
O=C(/C=C\c1ccccc1)Nc1ccc(NC(=O)c2ccco2)cc1	?	.	?	23µM	12µM
SMILES	HT1080NT lethal	IL-1B inflam inh	HT1080 IDH1KD tx	DT40 TDP1 no CPT	TDP1 cell CPT
CC(C(=O)NC(C)(C)C)n1c(-c2ccc3c(c2)OCO3)nc2ccccc21 (configuration not stated)	.	.	.	.	?
COc1cccc(C(=O)NC23CC4CC(CC(C4)C2)C3)c1	.	.	.	.	.
CN(CC(=O)Nc1ccccc1Cl)C(=O)c1cccc(S(=O)(=O)N2CCN(c3ccccc3)CC2)c1	.	.	.	?	?
COc1ccc(C(=O)N2CCCC(c3nc(SCc4ccccn4)ncc3C)C2)cc1F (configuration not stated)	/	/	/	7.3µM	9.2µM
C=Cc1ccc2c(c1)N(C)C(=C)S2	.	.	.	23.1µM	16.4µM
Cc1noc(Cn2c(=O)c3ccccc3n(CC(=O)Nc3ccc(F)cc3F)c2=O)n1	/	/	/	.	?
CCc1nc2ccccc2c(C(=O)OCCN2C(=O)c3ccccc3C2=O)c1C	.	.	.	?	?
O=c1cnc2cnc(Oc3ccccc3)nc2n1C1CC1	/	/	/	.	.
CCCCN(CC)CCNC(=O)c1cc2c(C)nc3ccccc3c2o1	.	.	.	23.1µM	16.4µM
CC(=O)c1cccc(Nc2ncnc3ccc(Br)cc23)c1	.	.	.	21µM	16µM
COc1ccc(C2c3c(oc4ccccc4c3=O)C(=O)N2c2nc(C)c(C)s2)cc1 (configuration not stated)	/	/	/	.	.
O=C1CC[C@@H](CN(Cc2cccnc2)C2CCN(c3ccc(NC(=O)c4cnccn4)cc3)CC2)N1	/	/	/	.	.
COCCNc1nc(-c2ccccc2CN(C)C)nc2ccccc12	/	/	/	12µM	?
CC1(C)NC(=O)N(CC(O)CN(c2cccc([N+](=O)[O-])c2)S(=O)(=O)c2ccccc2)C1=O (configuration not stated)	.	.	.	.	.
CCOC(=O)c1c(C)n(-c2ccccc2)c2ccc(OC(=O)c3cccc(Cl)c3)cc12	/	/	/	25.9µM	?
CC1(C)Cc2c(sc(NC(=O)c3ccc4ncsc4c3)c2C(N)=O)C(C)(C)N1	23µM	-215	23µM	?	?
CN1CCCN(C2C3CC4CC(C3)CC2C4)CC1 (configuration not stated)	.	.	.	.	.
Fc1ccc2cnc(-c3ccccc3)c(-c3cccc(C(F)(F)F)c3)c2c1	.	.	.	18µM	16µM
NS(=O)(=O)c1ccc(NC2=CC(=O)C(=O)c3ccccc32)cc1	?	-78	?	2.6µM	8.2µM
O=C(Nc1ccccc1)OC1CCC2CC1CCC2OC(=O)Nc1ccccc1 (configuration not stated)	?	?	?	12µM	13µM
Cc1c(Cc2ccccc2)c(=O)oc2cc(OCC(=O)NCc3ccccn3)ccc12	.	-52	.	.	?
CCC(=O)c1ccc(OCC(=O)OCC(=O)NCCC2=CCCCC2)cc1	.	.	.	.	.
